Screening results from PubChem.
ANO1 block = blocks the mouse calcium-activated chloride channel TMEM16A. Q8BHY3. HEK293 TMEM16A/YFP iodide influx fluorescence, ionomycin. normalized B-score (activity score, 25-100; higher = stronger inhibition) at 10 µM. 1.2% of 310,000 active. AID 588511;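 active = ratio plate-corrected score three or more library SD toward inhibition, starting fluorescence score within five deviations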;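 also: score derived from kinetic fluorescence span divided by baseline fluorescence per well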
GRK2 aptamer HTS = human GRK2 inhibition via aptamer displacement. 0.59% of 330,000 active. P25098. bead flow cytometry, FAM-aptamer displacement from GRK2. inhibition of aptamer binding, % at 10 µM. AID 488847;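 active = inhibition of aptamer binding above 40%, roughly 3 SD of noise, on plates passing a quality check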;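 also: median bead fluorescence of bound FAM aptamer so fluorescent compounds give negative values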
TLR9-MyD88 inh = blocks human TLR9 binding to MyD88 | 0.21% of 340,000 active | CHO BLA complementation TLR9-MyD88, CCF4 FRET ratio | AID 504734 | Q9NR96+Q99836 | inhibition, % at 4.98 µM;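 active = inhibition above the mean over all tested compounds plus 3 SD, cut at about 21% in these data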;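 also: 0% = DMSO only wells and 100% = clavulanate BLA inhibitor control wells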
TLR4 MyD88 comp = blocks binding of human TLR4 to MyD88 | HeLa CL3-4 TLR4/MyD88 BLA complementation, FRET ratio | inhibition, % at 8.4 µM | O00206+Q99836 | 0.18% of 200,000 active; in the data active = inhibition above about 25%;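 also: 0% = vehicle and 100% = reference inhibitor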
NOD2 RIPK2 PPI = NOD2-RIPK2 protein interaction inhibition. CHO BLA complementation NOD2-RIPK2, CCF4 ratio. inhibition, % at 4.98 µM. 0.38% of 360,000 active; in the data active = inhibition above about 21%;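 also: 0% = vehicle only and 100% = reference blocker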
TMEM16A act = activates or potentiates the mouse TMEM16A chloride channel | Q8BHY3 | HEK293 TMEM16A/YFP-H148Q/I152L, iodide quench fluorescence; hits give low values | B-score at 10 µM | 0.3% of 340,000 active;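 active = fluorescence-ratio B-score plate-corrected deviation score at least 3 library SD below zero, with starting fluorescence score within 5 deviations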;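 also: channel opened by trigger with iodide after compound preincubation; score built on the fluorescence ratio of max minus min over baseline; more negative score means more quench and so TMEM16A activation or potentiation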
GRK2 CP1 = human GRK2 inhibition confirmation, cherry pick 1 | shares compounds with GRK2 aptamer HTS | bead-bound GRK2, FAM-aptamer displacement, flow cytometry | aptamer displacement, % at 10 µM | 4% of 2,000 active;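 active = aptamer displacement above 40%, near three times the noise of non-fluorescent compounds, on plates passing quality checks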;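 also: negative values mostly reflect intrinsic compound fluorescence rather than true enhancement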
Aptamer quench 1 = counter-screen for GRK2 aptamer inhibitors: fluorescent aptamer quenchers; 110 tested, under 10 active; fluorescence change (kMESF span), kMESF (test concentration not listed); shares compounds with GRK2 aptamer HTS; Fluorescent RNA aptamer beads, quenching, flow cytometry; hits give high values;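 active = compounds whose bead fluorescence drops by more than 37 kMESF across the dose range, marking them as dye quenchers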
Aptamer quench SP = quenches fluorescent RNA aptamer, GRK2 hit artifact. 2,000 tested, under 10 active. shares compounds with GRK2 aptamer HTS. Carboxyfluorescein RNA aptamer on beads, flow cytometry quenching; hits give low values. fluorescence response (% of DMSO), % at 10 µM;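 active = compounds that quench the bead-bound fluorescent RNA probe, cutting fluorescence to under half of the solvent control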;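 also: counterscreen run without GRK2 so only probe quenching by compound is measured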
GRK2 CP2 = human GRK2 inhibition confirmation, cherry pick 2. shares compounds with GRK2 aptamer HTS. bead-bound GRK2, FAM-aptamer displacement, flow cytometry. inhibition of aptamer binding, % at 10 µM. 360 tested, under 10 active;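 active = inhibition of aptamer binding above 40%, about triple the noise seen with nonglowing compounds, on plates passing quality control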;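 also: negative values mostly come from compounds that fluoresce themselves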
FAM quench SP = counter-screen for GRK2 binding hits: quenchers of fluorescent RNA aptamer | carboxyfluorescein RNA aptamer beads, flow cytometry quenching; hits give low values | 360 tested, under 10 active | fluorescence response vs DMSO, % at 10 µM | shares compounds with GRK2 aptamer HTS;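 active = response vs DMSO under 50%, meaning signal dropped by over half, treated as fluorescence quencher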;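 also: labelled aptamer on streptavidin beads without GRK2 as a quench counter-screen; 100% = bead fluorescence of DMSO wells and lower means quenching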
FAM quench DR = aptamer fluorescence quenching in GRK2 powder counter-screen. AID 588496. shares compounds with GRK2 aptamer HTS. fluorescence ratio to DMSO, % at 11.1 µM. Bead-bound FAM RNA aptamer fluorescence quenching, flow cytometry; hits give low values. 35 tested, under 10 active;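 active = compounds that dim the fluorescent label, raw bead signal shifting by over 33 units between lowest and highest dose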
Starred values were filed as active, the others as inactive; i = inactive; x = not tested or not shown. This is a sample that favours compounds with a hit; in the whole collection about 2.2% have one here.

SMILES | ANO1 block | GRK2 aptamer HTS | TLR9-MyD88 inh | TLR4 MyD88 comp | NOD2 RIPK2 PPI | TMEM16A act | GRK2 CP1 | Aptamer quench SP | others
COc1ccc(CNC(=S)NC(C)CCc2ccccc2)cc1 (stereo unspecified) | i | 0 | -5 | -9 | 12 | i | x | x
CCC1CCCCN1Cc1nc2c(c(=O)n(C)c(=O)n2C)n1Cc1ccccc1 (stereo unspecified) | i | 1 | -12 | 5 | -2 | i | x | x
COc1ccccc1CN(C)C(=O)COC(=O)c1ccc(Cl)nc1 | x | 0 | 0 | x | -14 | i | x | x
CCn1c(=S)sc2c(=O)n(CC(=O)Nc3ccccc3C(F)(F)F)c(C)nc21 | i | 59* | 3 | x | 2 | i | -12 | 97
Cc1ccc(CN2CCC(C)(Oc3ccc(Cl)cc3)C2)cc1 (stereo unspecified) | x | x | x | x | -2 | x | x | x
NCCCC[C@H]1NC(=O)[C@H](CCC(=O)O)NC(=O)c2cc([N+](=O)[O-])cc(I)c2OCC[C@@H](C(N)=O)NC1=O | i | 56* | x | 0 | x | x | 37 | 102
CCOC(=O)c1c(N)sc2c(OCC)c(Br)ccc12 | i | 6 | -4 | 21 | -12 | i | x | x
O=C(Cn1c(COc2ccccc2)nc2ccccc21)Nc1cccc(Cl)c1 | i | 100* | -8 | -4 | -1 | i | x | x | GRK2 CP2=15;FAM quench SP=99
O=S(=O)(c1cccc(Cl)c1Cl)N1CCCCC1 | i | 82* | -4 | 10 | 0 | i | 0 | 101
COc1ccc(CN(C(=O)c2cccc(OC)c2)C2CCS(=O)(=O)C2)cc1 (stereo unspecified) | i | 3 | x | x | -1 | i | x | x
Cc1cc(C)n2c(NCc3ccccc3)c(-c3cc4ccccc4o3)nc2n1 | x | x | x | x | -3 | x | x | x
CC12C(=O)N(c3ccccc3C(=O)O)C(=O)C1C1C=CC2C1 (stereo unspecified) | i | 79* | -4 | -7 | -4 | i | 3 | 94
COc1cccc(C(=O)Nc2ccc(C(=O)NCC3CCCO3)cc2)c1 (stereo unspecified) | i | 0 | -2 | x | -5 | i | x | x
COC(=O)c1ccc(CSc2nnc(C)n2N)o1 | i | 100* | -8 | -12 | -2 | i | x | x | GRK2 CP2=-1;FAM quench SP=111
CN(CC(=O)Nc1ccc(N2CCOCC2)cc1)CC(=O)Nc1ccc(C(F)(F)F)cc1 | i | 6 | -3 | 3 | 2 | i | x | x
CC(=O)NC(c1cccc(F)c1)c1nc(/C=C/c2ccccc2)cs1 (stereo unspecified) | x | x | x | x | -7 | x | x | x
CCCN(CC(=O)Nc1ccccc1C)C(=O)/C=C/c1ccc(OC)c(OC)c1 | x | x | 1 | x | -4 | x | x | x
COc1ccc(C2=NN(CC(=O)NCC(OC)OC)C(=O)CC2)cc1 | i | 0 | -4 | x | -4 | i | x | x
COc1cccc(NC(=O)C(C)NS(=O)(=O)c2ccc(Br)cc2)c1 (stereo unspecified) | i | 41* | 9 | x | -6 | i | x | x | GRK2 CP2=-10;FAM quench SP=99
O=C(O)Cc1ccc(NC(=O)c2ccc(NC(=O)c3ccco3)cc2)cc1 | i | 48* | 1 | 4 | 3 | i | 1 | 98
COc1cc(NC(=O)CNC(=O)Cn2cnc3sc(C)c(C)c3c2=O)cc(OC)c1OC | x | x | 1 | x | -4 | x | x | x
Cc1nc2cc(Cl)c([N+](=O)[O-])cc2s1 | i | 0 | -5 | 20 | -4 | i | x | x
Cc1nnc(NC(=O)c2ccc(Br)o2)s1 | i | 85* | -8 | x | -4 | i | -2 | 105
Cc1ccc2nc(N3CCN(c4ccccc4F)CC3)c(C=O)c(=O)n2c1 | i | 64* | 5 | 2 | 1 | i | 0 | 100
c1ccc(C[C@H]2CN=C(Nc3ccccc3)N2CCC2CCCC2)cc1 | i | 68* | -6 | x | 1 | i | -4 | 99
SMILES | ANO1 block | GRK2 aptamer HTS | TLR9-MyD88 inh | TLR4 MyD88 comp | NOD2 RIPK2 PPI | TMEM16A act | GRK2 CP1 | Aptamer quench SP | others
O=C(COc1ccc(C2SCCS2)cc1)NNC(=O)C(Cl)Cl | i | 46* | -7 | x | -2 | i | 2 | 105
CN1CCN(NC(=O)c2ccc(Cl)c(S(=O)(=O)Nc3ccc(Cl)cc3)c2)CC1 | i | 3 | 0 | x | -9 | i | x | x
CC(C)(C#N)NC(=O)C1CCCN1S(=O)(=O)c1ccc2ccccc2c1 (stereo unspecified) | i | 0 | -12 | x | -4 | i | x | x
COc1ccc(OC)c(NC(=O)CSc2nc3c(c(=O)n(C)c(=O)n3C)n2C)c1 | i | 74* | -6 | 4 | -4 | i | -3 | 93
CCCCCC(=O)Nc1ccc(N2CCOCC2)c(S(=O)(=O)Nc2ccc(OC)cc2)c1 | i | 82* | -2 | x | 3 | i | -19 | 94
CN(CCO)c1ccc(C=NNc2ccc([N+](=O)[O-])cc2S(=O)(=O)Nc2ccccc2C(=O)O)cc1 | x | 35 | x | x | 16 | x | 11 | 101
O=C(NCC1CCCN(C(=O)NCc2ccccc2)C1)c1ccc2c(c1)OCO2 (stereo unspecified) | i | 0 | 1 | 7 | 8 | i | -1 | 93
C#CCOCCOCCOCCNc1nc(N2CCN(C(=O)CCCCCCCCCCNC(=O)[C@H](CCC(=O)O)n3cc(CCCCCN)nn3)CC2)nc(N2CCN(C(=O)CCCCCCCCCCNC(=O)[C@@H]([C@H](C)O)n3cc(C)nn3)CC2)n1 | i | 1 | 2 | x | 12 | i | x | x
